# Results filed as inconclusive are left out. Activity calls are given as the source filed them. How the source made its calls: active means hit-call score of the fitted dose curve at least 0.9, where 1 is the maximum; inconclusive means response in the unintended direction; inactive means score below 0.9.
# What was measured:
# [1] = test system: guinea pig Leukotriene B4 Receptor (LTB4), gene 100379538; test: NVS_GPCR_gLTB4: NovaScreen (NVS) G Protein-Coupled Receptor Assay for guinea pig Leukotriene B4 Receptor (LTB4) (AID 2283247)
# Outline: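 Membranes from guinea pig spleen incubated 2 h with radioligand and compound; bound counts measured by filtration and scintillation. Screened first at 25 uM in duplicate, then actives titrated to a 50 uM top concentration relative to DMSO.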
# [2] = biological target: guinea pig Opioid, Kappa 1 Receptor (OpiateK), OPRK1 (gene 100135587) (UniProt P41144); test: NVS_GPCR_gOpiateK: NovaScreen (NVS) G Protein-Coupled Receptor Assay for guinea pig Opioid, Kappa 1 Receptor (OpiateK) (AID 2283252);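 further: radioligand displacement from kappa opioid receptor in guinea pig cerebellar membranes; active means reduced radioligand binding relative to DMSO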
# guinea pig Opioid, Kappa 1 Receptor (OpiateK), OPRK1 (gene 100135587), sequence (P41144 whole entry, looked up): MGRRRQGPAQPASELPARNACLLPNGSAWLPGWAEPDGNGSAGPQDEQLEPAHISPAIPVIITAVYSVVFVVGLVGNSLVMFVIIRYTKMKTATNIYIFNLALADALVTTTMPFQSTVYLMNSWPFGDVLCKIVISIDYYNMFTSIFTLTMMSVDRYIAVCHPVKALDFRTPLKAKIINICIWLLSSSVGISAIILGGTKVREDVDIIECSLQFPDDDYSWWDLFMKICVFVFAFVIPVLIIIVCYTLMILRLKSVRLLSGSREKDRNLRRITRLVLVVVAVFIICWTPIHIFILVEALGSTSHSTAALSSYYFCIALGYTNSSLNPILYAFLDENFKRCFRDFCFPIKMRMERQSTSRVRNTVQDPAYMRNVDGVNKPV
# Outline: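 Cell-free tissue prep: guinea pig cerebellar membranes, radioligand displacement, 2 h incubation. Readout: filtration plus scintillation counting. Primary single-point 25 uM duplicate; actives retested in concentration series; DMSO negative control.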
# [3] = biological target: Type-1 angiotensin II receptor (Homo sapiens) (UniProt P30556); test: NVS_GPCR_hAT1: NovaScreen (NVS) G Protein-Coupled Receptor Assay for human Angiotensin II receptor type 1 (AT1) (AID 2283263)
# Type-1 angiotensin II receptor (Homo sapiens), sequence (P30556 whole entry, looked up): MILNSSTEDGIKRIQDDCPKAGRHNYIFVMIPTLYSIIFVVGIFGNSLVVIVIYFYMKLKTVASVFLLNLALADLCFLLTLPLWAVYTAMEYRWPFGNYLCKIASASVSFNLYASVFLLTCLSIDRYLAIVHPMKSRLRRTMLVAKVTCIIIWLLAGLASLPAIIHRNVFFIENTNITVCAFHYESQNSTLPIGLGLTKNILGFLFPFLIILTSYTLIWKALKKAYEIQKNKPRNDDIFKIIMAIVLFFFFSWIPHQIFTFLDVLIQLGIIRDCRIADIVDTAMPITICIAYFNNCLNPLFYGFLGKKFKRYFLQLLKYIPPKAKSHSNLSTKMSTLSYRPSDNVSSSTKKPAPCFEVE
# Outline: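 Hits from a 25 uM duplicate screen (threshold e.g. 30% inhibition) were run in concentration-response with 50 uM top concentration. Displacement of specific radioligand from KAN-TS membrane preparations measured after 3 h by filter scintillation, DMSO as baseline.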
# [4] = biological target: bovine Dopamine Receptor (DR), Non-selective Binding, DRD1 (gene 281125) (UniProt Q95136); test: NVS_GPCR_bDR_NonSelective: NovaScreen (NVS) G Protein-Coupled Receptor Assay for bovine Dopamine Receptor (DR), Non-selective Binding (AID 2283241)
# bovine Dopamine Receptor (DR), Non-selective Binding, DRD1 (gene 281125), sequence (Q95136 whole entry, looked up): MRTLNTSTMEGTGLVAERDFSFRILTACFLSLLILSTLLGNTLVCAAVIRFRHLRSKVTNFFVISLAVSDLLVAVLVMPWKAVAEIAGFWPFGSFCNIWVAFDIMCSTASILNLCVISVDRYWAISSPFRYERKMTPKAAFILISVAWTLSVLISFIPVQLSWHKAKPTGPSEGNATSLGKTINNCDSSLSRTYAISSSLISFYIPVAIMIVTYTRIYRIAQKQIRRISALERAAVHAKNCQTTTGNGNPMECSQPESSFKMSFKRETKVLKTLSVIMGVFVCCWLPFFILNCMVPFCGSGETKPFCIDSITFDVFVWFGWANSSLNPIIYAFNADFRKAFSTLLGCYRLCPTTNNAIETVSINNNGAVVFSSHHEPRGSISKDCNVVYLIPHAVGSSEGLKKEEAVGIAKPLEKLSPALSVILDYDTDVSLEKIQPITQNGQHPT
# Outline: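 Filter-based radioligand binding with bovine striatal membrane, incubated 1 h; DMSO as negative baseline. Initial duplicate single-point test at 25 uM preceded concentration series for actives.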
# [5] = biological target: human Serotonin, 5-Hydroxytryptamine Receptor 2A (5HT2A), HTR2A (gene 3356) (UniProt P28223); test: NVS_GPCR_h5HT2A: NovaScreen (NVS) G Protein-Coupled Receptor Assay for human Serotonin, 5-Hydroxytryptamine Receptor 2A (5HT2A) (AID 2283249)
# human Serotonin, 5-Hydroxytryptamine Receptor 2A (5HT2A), HTR2A (gene 3356), sequence (P28223 whole entry, looked up): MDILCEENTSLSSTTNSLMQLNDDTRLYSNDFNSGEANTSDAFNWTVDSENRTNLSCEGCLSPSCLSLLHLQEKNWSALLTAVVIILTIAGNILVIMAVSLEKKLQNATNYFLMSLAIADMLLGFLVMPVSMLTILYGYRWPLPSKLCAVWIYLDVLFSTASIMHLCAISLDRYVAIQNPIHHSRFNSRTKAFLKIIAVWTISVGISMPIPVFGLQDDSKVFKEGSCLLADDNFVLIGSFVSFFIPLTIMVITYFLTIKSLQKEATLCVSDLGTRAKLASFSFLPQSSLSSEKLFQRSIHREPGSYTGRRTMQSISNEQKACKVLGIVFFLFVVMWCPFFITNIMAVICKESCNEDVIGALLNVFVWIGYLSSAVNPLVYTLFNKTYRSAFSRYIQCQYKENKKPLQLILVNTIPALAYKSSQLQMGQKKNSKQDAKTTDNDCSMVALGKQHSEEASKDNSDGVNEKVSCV
# Outline: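 Radioligand displacement on human cortex tissue extract, counted by filtration and scintillation 1.5 h post-dosing. Initial single-concentration screen at 25 uM in duplicate, concentration series in follow-up; DMSO as baseline.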
# [6] = test system: guinea pig Muscarinic, Peripheral (Mperiperal) Receptor, Non-selective Binding, gene 100379235; test: NVS_GPCR_gMPeripheral_NonSelective: NovaScreen (NVS) G Protein-Coupled Receptor Assay for guinea pig Muscarinic, Peripheral (Mperiperal) Receptor, Non-selective Binding (AID 2283250)
# Outline: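 Screened in duplicate at 25 uM, hits retested in concentration series to 50 uM max, using bladder membrane radioligand displacement from guinea pig. Filtration and scintillation counting 1 h post-dose, fitted relative to DMSO.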
# [7] = biological target: human Serotonin, 5-Hydroxytryptamine Receptor 7 (5HT7), HTR7 (gene 3363) (UniProt P34969); test: NVS_GPCR_h5HT7: NovaScreen (NVS) G Protein-Coupled Receptor Assay for human Serotonin, 5-Hydroxytryptamine Receptor 7 (5HT7) (AID 2283255);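 further: hits reduce specific radioligand binding relative to DMSO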
# human Serotonin, 5-Hydroxytryptamine Receptor 7 (5HT7), HTR7 (gene 3363), sequence (P34969 whole entry, looked up): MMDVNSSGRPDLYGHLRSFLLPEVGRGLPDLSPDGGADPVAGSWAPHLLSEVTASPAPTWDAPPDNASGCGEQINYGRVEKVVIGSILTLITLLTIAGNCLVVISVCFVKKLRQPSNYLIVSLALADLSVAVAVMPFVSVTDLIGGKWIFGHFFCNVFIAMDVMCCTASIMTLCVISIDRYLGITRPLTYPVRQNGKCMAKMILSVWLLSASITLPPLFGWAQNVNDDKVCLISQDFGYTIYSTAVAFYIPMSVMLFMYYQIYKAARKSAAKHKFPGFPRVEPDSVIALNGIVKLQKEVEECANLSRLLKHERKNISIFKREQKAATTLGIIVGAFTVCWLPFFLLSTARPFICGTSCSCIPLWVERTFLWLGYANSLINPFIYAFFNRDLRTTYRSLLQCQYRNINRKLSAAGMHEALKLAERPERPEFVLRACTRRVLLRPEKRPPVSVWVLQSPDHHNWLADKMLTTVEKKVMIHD
# Outline: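 Filter-bound radioactivity counted after 1 h, with loss of specific radioligand binding fitted against DMSO. Membrane protein came from CHO cells expressing human 5HT7. Chemicals were tested first at 25 uM in duplicate, then in concentration series if active.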
# [8] = biological target: human Adrenergic, Beta 3 Receptor (Adrb3), ADRB3 (gene 155) (UniProt P13945); test: NVS_GPCR_hAdrb3: NovaScreen (NVS) G Protein-Coupled Receptor Assay for human Adrenergic, Beta 3 Receptor (Adrb3) (AID 2283262)
# human Adrenergic, Beta 3 Receptor (Adrb3), ADRB3 (gene 155), sequence (P13945 whole entry, looked up): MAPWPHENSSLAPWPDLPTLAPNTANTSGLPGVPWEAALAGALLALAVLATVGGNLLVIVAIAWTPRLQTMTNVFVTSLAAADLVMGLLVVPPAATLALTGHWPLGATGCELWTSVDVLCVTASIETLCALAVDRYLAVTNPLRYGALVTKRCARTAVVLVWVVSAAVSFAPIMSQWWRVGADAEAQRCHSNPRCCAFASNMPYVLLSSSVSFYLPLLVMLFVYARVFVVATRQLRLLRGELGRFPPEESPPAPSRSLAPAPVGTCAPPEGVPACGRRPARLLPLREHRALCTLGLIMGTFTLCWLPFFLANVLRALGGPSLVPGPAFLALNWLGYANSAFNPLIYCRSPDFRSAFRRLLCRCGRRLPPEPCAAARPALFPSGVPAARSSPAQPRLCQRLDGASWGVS
# Outline: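 A cell-free filter binding assay read by scintillation counting, with displacement of a specific radioligand measured after 1 hour. The receptor source was SK-N-MC extracts (cells pretreated with isoproterenol and 8-bromo-cAMP). Compounds were first tested at 25 uM in duplicate and then in concentration series.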
# [9] = biological target: guinea pig Leukotriene D4 Receptor (LTD4), CYSLTR1 (gene 100135514) (UniProt Q2NNR5); test: NVS_GPCR_gLTD4: NovaScreen (NVS) G Protein-Coupled Receptor Assay for guinea pig Leukotriene D4 Receptor (LTD4) (AID 2283248)
# Outline: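 Guinea pig lung membrane preparation; bound radioligand measured by filter scintillation after 1 h, loss of signal versus DMSO marking displacement. Compounds tested at 25 uM in duplicate, hits retested to max 50 uM.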
# [10] = biological target: human Serotonin, 5-Hydroxytryptamine Receptor 5A (5HT5A), HTR5A (gene 3361) (UniProt P47898); test: NVS_GPCR_h5HT5A: NovaScreen (NVS) G Protein-Coupled Receptor Assay for human Serotonin, 5-Hydroxytryptamine Receptor 5A (5HT5A) (AID 2283251)
# human Serotonin, 5-Hydroxytryptamine Receptor 5A (5HT5A), HTR5A (gene 3361), sequence (P47898 whole entry, looked up): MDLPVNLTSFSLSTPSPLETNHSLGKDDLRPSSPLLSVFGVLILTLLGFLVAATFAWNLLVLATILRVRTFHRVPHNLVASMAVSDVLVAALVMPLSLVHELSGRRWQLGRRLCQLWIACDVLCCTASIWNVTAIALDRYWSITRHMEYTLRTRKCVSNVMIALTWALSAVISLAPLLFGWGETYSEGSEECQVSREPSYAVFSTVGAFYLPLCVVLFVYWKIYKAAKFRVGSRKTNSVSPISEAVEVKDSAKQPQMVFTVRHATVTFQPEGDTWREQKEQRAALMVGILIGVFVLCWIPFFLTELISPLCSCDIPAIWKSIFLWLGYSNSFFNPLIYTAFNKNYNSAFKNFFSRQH
# Outline: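 Membranes from HEK293 cells, radioligand binding read by filtration and scintillation after 1 h. Single-concentration duplicate testing at 25 uM, then concentration-response for actives; positive-direction fitting relative to DMSO.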
# [11] = biological target: human Serotonin, 5-Hydroxytryptamine Receptor 6 (5HT6), HTR6 (gene 3362) (UniProt P50406); test: NVS_GPCR_h5HT6: NovaScreen (NVS) G Protein-Coupled Receptor Assay for human Serotonin, 5-Hydroxytryptamine Receptor 6 (5HT6) (AID 2283253)
# Outline: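 Filter scintillation counting of radioligand displacement from HEK293-expressed 5HT6, 1 hour post-dose, with loss of signal relative to DMSO. Single 25 uM duplicates first, with concentration series for confirmation.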
# [12] = biological target: human Adrenergic, Beta 1 Receptor (Adrb1), ADRB1 (gene 153) (UniProt P08588); test: NVS_GPCR_hAdrb1: NovaScreen (NVS) G Protein-Coupled Receptor Assay for human Adrenergic, Beta 1 Receptor (Adrb1) (AID 2283258)
# Outline: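 Membranes/protein extracted from human neuroepithelioma cells, radioligand competition binding read by filtration and scintillation 2 h post-dose. Single 25 uM duplicate screen, then concentration-response follow-up; DMSO as negative control.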
# [13] = biological target: human Adrenergic, Alpha 2c Receptor (Adra2C), ADRA2C (gene 152) (UniProt P18825); test: NVS_GPCR_hAdra2C: NovaScreen (NVS) G Protein-Coupled Receptor Assay for human Adrenergic, Alpha 2c Receptor (Adra2C) (AID 2283259)
# human Adrenergic, Alpha 2c Receptor (Adra2C), ADRA2C (gene 152), sequence (P18825 whole entry, looked up): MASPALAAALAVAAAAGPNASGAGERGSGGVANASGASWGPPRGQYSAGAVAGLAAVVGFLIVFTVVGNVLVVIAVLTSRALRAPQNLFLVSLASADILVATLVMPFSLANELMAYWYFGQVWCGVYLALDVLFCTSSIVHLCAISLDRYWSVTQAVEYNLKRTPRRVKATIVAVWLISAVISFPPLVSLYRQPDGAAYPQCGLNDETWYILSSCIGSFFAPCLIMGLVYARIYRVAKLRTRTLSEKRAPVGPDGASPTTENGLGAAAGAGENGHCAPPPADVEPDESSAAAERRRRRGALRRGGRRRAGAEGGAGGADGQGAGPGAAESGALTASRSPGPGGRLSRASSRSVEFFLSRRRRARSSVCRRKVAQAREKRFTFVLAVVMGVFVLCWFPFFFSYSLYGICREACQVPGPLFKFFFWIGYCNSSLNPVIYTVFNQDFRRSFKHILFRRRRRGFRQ
# Outline: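 Screened first in duplicate at 25 uM, with actives then run as concentration series. Membranes from Sf9 cells were exposed for 1 h, and displacement of radioligand was counted after filtration, using DMSO as baseline.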
# [14] = biological target: Beta-2 adrenergic receptor (Homo sapiens) (UniProt P07550); test: NVS_GPCR_hAdrb2: NovaScreen (NVS) G Protein-Coupled Receptor Assay for human Adrenergic, Beta 2 Receptor (Adrb2) (AID 2283261)
# Beta-2 adrenergic receptor (Homo sapiens), sequence (P07550 whole entry, looked up): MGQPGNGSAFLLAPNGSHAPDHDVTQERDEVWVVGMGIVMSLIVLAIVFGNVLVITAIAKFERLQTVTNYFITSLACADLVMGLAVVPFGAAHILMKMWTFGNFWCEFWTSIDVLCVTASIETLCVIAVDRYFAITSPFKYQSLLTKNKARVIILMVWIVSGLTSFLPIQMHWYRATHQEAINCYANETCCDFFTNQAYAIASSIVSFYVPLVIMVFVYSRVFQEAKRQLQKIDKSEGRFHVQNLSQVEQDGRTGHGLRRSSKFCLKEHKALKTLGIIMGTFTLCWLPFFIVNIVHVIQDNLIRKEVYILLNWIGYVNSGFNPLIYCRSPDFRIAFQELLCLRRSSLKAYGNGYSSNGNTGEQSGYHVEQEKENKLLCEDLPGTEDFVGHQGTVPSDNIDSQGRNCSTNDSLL
# Outline: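 Compounds screened in duplicate at 25 uM, then actives in concentration series. Human beta-2 receptor from CHO material, cell-free; radioligand displacement after 1 h measured by filtration and scintillation against DMSO baseline.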
# [15] = test system: bovine Histamine 1 Receptor (H1), gene 281231; test: NVS_GPCR_bH1: NovaScreen (NVS) G Protein-Coupled Receptor Assay for bovine Histamine 1 Receptor (H1) (AID 2283246)
# Outline: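 Hits from a 25 uM duplicate primary screen were retested in concentration series (top 50 uM); binding measured as scintillation-counted displacement of radioligand from bovine cerebellar membranes after 1 h, normalised to DMSO.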
# [16] = biological target: human Adrenergic, Alpha 2A Receptor (Adra2A), ADRA2A (gene 150) (UniProt P08913); test: NVS_GPCR_hAdra2A: NovaScreen (NVS) G Protein-Coupled Receptor Assay for human Adrenergic, Alpha 2A Receptor (Adra2A) (AID 2283257)
# Outline: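 Displacement of a specific radioligand from HT29 membrane protein was counted by filter scintillation after 1 h. Compounds were screened in duplicate at 25 uM, and actives were retested in concentration series. Fitting was positive-direction against DMSO.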
# [17] = biological target: Adenosine receptor A1 (Bos taurus) (UniProt P28190); test: NVS_GPCR_bAdoR_NonSelective: NovaScreen (NVS) G Protein-Coupled Receptor Assay for bovine Adenosine Receptor (AdoR), Non-selective Binding (AID 2283244)
# Adenosine receptor A1 (Bos taurus), sequence (P28190 whole entry, looked up): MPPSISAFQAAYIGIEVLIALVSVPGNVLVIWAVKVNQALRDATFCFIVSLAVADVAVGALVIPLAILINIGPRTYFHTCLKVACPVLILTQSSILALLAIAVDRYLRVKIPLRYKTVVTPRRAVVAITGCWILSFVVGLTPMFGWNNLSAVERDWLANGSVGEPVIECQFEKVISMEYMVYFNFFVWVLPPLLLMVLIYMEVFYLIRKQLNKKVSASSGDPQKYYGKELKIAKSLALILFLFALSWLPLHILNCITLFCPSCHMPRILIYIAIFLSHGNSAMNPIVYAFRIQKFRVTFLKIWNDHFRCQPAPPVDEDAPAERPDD
# Outline: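 Cell-free binding with membranes from bovine striatum: radioligand displaced by test chemical, read after 1 h by filtration and scintillation. Single-point 25 uM duplicate primary, 50 uM top concentration in follow-up curves, DMSO baseline.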
# [18] = NVS_GPCR_bNPY_NonSelective: NovaScreen (NVS) G Protein-Coupled Receptor Assay for bovine Neuropeptide Y (NPY) Receptor, Non-selective Binding (AID 2283245)
# Outline: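 Displacement of radioligand from bovine hippocampal membrane receptors, read by filtration and scintillation counting after 1 hour. Concentration-response to a top of 50 uM followed a 25 uM duplicate primary screen. Loss of signal versus DMSO.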
# [19] = biological target: human Adenosine A1 Receptor (AdoRA1), ADORA1 (gene 134) (UniProt P30542); test: NVS_GPCR_hAdoRA1: NovaScreen (NVS) G Protein-Coupled Receptor Assay for human Adenosine A1 Receptor (AdoRA1) (AID 2283254)
# human Adenosine A1 Receptor (AdoRA1), ADORA1 (gene 134), sequence (P30542 whole entry, looked up): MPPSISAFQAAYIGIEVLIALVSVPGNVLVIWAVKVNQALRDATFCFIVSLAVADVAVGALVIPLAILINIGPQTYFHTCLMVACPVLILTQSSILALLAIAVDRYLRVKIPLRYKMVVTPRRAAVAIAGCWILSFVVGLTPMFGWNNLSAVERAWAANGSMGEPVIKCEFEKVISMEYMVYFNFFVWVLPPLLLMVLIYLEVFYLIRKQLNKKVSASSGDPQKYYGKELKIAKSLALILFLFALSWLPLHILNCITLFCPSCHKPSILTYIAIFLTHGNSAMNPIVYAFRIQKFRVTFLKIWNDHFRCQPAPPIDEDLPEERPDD
# Outline: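 Each chemical is first tested twice at 25 uM, actives later in dilution series, against a radioligand bound to human cortex membranes; after 1 h, filter-retained counts are compared with DMSO controls, lower signal indicating displacement.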
# [20] = biological target: human Adenosine A2a Receptor (AdoRA2a), ADORA2A (gene 135) (UniProt P29274); test: NVS_GPCR_hAdoRA2a: NovaScreen (NVS) G Protein-Coupled Receptor Assay for human Adenosine A2a Receptor (AdoRA2a) (AID 2283256)
# human Adenosine A2a Receptor (AdoRA2a), ADORA2A (gene 135), sequence (P29274 whole entry, looked up): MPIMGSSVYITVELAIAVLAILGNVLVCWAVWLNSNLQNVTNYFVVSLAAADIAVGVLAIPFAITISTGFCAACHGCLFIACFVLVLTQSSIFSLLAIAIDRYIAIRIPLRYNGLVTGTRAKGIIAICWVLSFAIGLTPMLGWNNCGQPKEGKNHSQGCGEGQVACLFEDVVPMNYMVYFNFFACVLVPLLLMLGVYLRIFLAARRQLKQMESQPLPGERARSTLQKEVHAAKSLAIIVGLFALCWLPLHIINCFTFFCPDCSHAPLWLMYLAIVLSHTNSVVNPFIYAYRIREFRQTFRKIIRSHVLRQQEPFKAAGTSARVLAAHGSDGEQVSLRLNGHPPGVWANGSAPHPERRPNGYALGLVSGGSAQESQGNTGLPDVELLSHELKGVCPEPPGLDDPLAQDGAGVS
# Outline: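 Compounds screened in duplicate at 25 uM, with actives followed up in concentration series, for displacement of a radioligand from HEK293-derived receptor protein. Bound counts read by filter scintillation at 1.5 hours, DMSO as baseline.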
compound,measurement,setting,value
O=Cc1ccccc1C=O,outcome,[1],inactive
same,AC50,[2],9.81 µM (active)
same,outcome,[3],inactive
O=C(N[C@@H](c1ccccc1)[C@@H]1CCCCN1)c1cccc(C(F)(F)F)c1Cl,AC50,[4],25 µM (active)
same,AC50,[5],25 µM (active)
same,outcome,[6],inactive
same,AC50,[2],0.641 µM (active)
same,AC50,[7],8.16 µM (active)
same,outcome,[8],inactive
CCCCCCCCCCCCCCOS(=O)(=O)O,AC50,[9],9.7 µM (active)
same,AC50,[6],25 µM (active)
same,AC50,[10],20.3 µM (active)
same,AC50,[11],39.1 µM (active)
same,AC50,[7],16.5 µM (active)
same,AC50,[12],5.22 µM (active)
same,AC50,[13],2.99 µM (active)
same,AC50,[14],15.4 µM (active)
same,outcome,[3],inactive
CN(C)CCCN1c2ccccc2Sc2ccc(Cl)cc21,outcome,[15],inactive
same,AC50,[6],1.66 µM (active)
same,AC50,[10],1.35 µM (active)
same,AC50,[2],10.1 µM (active)
same,AC50,[16],1.43 µM (active)
same,AC50,[12],25 µM (active)
same,AC50,[14],17.1 µM (active)
same,AC50,[8],25 µM (active)
CN(C)C(=O)NC1(c2ccccc2)CCN(CCC[C@]2(c3ccc(Cl)c(Cl)c3)CCCN(C(=O)c3ccccc3)C2)CC1,AC50,[4],1.3 µM (active)
same,outcome,[17],inactive
same,outcome,[18],inactive
same,outcome,[5],inactive
same,AC50,[6],5.86 µM (active)
same,outcome,[10],inactive
same,AC50,[2],3.56 µM (active)
same,outcome,[7],inactive
same,outcome,[8],inactive
CO[C@@H]1COCC[C@@H]1N[C@@H]1CC[C@@](C(=O)N2CCc3ncc(C(F)(F)F)cc3C2)(C(C)C)C1,outcome,[15],inactive
CC(=O)O,outcome,[5],inactive
CCN(CC)CCOc1ccc(C(=C(Cl)c2ccccc2)c2ccccc2)cc1,AC50,[4],14.2 µM (active)
same,AC50,[18],30 µM (active)
same,AC50,[6],4.82 µM (active)
same,AC50,[10],1.46 µM (active)
same,outcome,[2],inactive
same,AC50,[11],5.6 µM (active)
same,AC50,[19],11 µM (active)
same,AC50,[7],3.31 µM (active)
same,AC50,[20],11.6 µM (active) [middle of 4 runs]
same,AC50,[13],1.58 µM (active)
same,AC50,[14],18.2 µM (active)
same,outcome,[8],inactive
Cc1occc(=O)c1O,outcome,[5],inactive
O=C(O)CN(CC(=O)O)CC(=O)O,outcome,[17],inactive
Nc1nc(Cl)nc2c1ncn2[C@H]1C[C@H](O)[C@@H](CO)O1,AC50,[17],10.6 µM (active)
same,AC50,[19],8.99 µM (active)
same,AC50,[20],13.1 µM (active)
C#CC(O)C(CC)CCCC (configuration not stated),AC50,[1],2.8 µM (active)
CCCCc1nc2cccnc2n1Cc1ccc(-c2ccccc2-c2nnn[nH]2)cc1,AC50,[1],10.9 µM (active)
same,AC50,[2],10 µM (active)
same,outcome,[13],inactive
same,AC50,[3],0.0191 µM (active)
CCc1cc(C2=C(C(=O)O)N(c3ccccc3C(F)(F)F)S(=O)(=O)c3ccccc32)cc2c1OCO2,AC50,[1],3.48 µM (active)
same,outcome,[2],inactive
same,AC50,[3],16.2 µM (active)

# Reference: PubChem BioAssay (EPA / NIEHS)
